Among the test systems are DU-145 prostate; K-562 leukemia; MALME-3M melanoma; MDA-MB-231 breast; RXF 393 renal; SF-268 CNS; SF-295 CNS; SF-539 CNS; UACC-257 melanoma; M14 melanoma.
What all share (experiment): NCI-60 one-dose screen, 48 h (100 = growth as untreated, 0 = no growth, -100 = all killed)
Common to all, as to details: 10 µM

SMILES strings stand for the structures. About 83,000 compounds went through this panel and 20% of them were active in at least one assay; those are over-represented in the sample as a whole.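 The test compound was applied at a single concentration to cells in 96-well plates for 48 hours, and percent growth was recorded.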 A number with no mark means an inactive call. Activity calls are given as the source filed them. Rule for the calls: active = growth percent below 10; inactive = the rest.

The values that follow come from PubChem BioAssay (NCI).

Consider `O=c1oc2ccc(-c3ccc(F)cc3F)cc2c(=O)n1-c1ccc(F)cc1`, for which the growth with DU-145 prostate was 14.5%; with K-562 leukemia, 5.98% (active); in the test with MALME-3M melanoma, -21.2% (active); with MDA-MB-231 breast, -5.38% (active); in the test with RXF 393 renal, -10.4% (active); in the test on SF-268 CNS it was 2.76% (active). The growth with SF-295 CNS was -19.3% (active); with SF-539 CNS it was -3.51% (active); in the test on UACC-257 melanoma, 15.5%; in the test with M14 melanoma, 18.3%.

Regarding `O=C(Nc1ccc(F)c(Cl)c1)c1cc(-c2ccc(F)cc2F)ccc1O`, the growth in the test with DU-145 prostate is 13.3%; in the test with K-562 leukemia, 6.16% (active); with MALME-3M melanoma it was -28.6% (active); with MDA-MB-231 breast, -24.5% (active); with RXF 393 renal it was -16.6% (active); with SF-268 CNS it was 4.5% (active). In addition, the growth in the test on SF-295 CNS is -82.1% (active); with SF-539 CNS it was -7.23% (active); with UACC-257 melanoma, -13.5% (active); with M14 melanoma, 20%.

As to `O=C(c1ccc(O)cc1)C1[C@H](c2ccccc2Br)[C@@H](c2ccccc2)NC12C(=O)Nc1ccc(Br)cc12` (stereo not given in full), the growth is 70.2% with DU-145 prostate; 29.9% in the test on K-562 leukemia; 78.7% in the test on MALME-3M melanoma; 46.3% in the test with MDA-MB-231 breast; 55.3% in the test on RXF 393 renal; 40% with SF-268 CNS. The growth in the test on SF-295 CNS is 26.6%; in the test on SF-539 CNS it was 49.1%; in the test on UACC-257 melanoma it was 65.4%; in the test with M14 melanoma, 54.6%.

As to `O=C(Nc1ccc(I)cc1F)c1cc(-c2ccc(F)cc2F)ccc1O`, the growth in the test with DU-145 prostate is 21.5%; in the test with K-562 leukemia it was 7.69% (active); in the test on MALME-3M melanoma it was -21.4% (active); in the test on MDA-MB-231 breast, -1.69% (active); in the test with RXF 393 renal, -9.21% (active); with SF-268 CNS, 8.16% (active). Moreover, the growth is -37.7% (active) in the test with SF-295 CNS, 0.0441% (active) in the test on SF-539 CNS, -7.17% (active) in the test on UACC-257 melanoma and 28.8% with M14 melanoma.

`CC(=O)Nc1ccc(-n2cnc3cc(-c4ccc(O)cc4)ccc32)cc1C`: the growth in the test on DU-145 prostate was 60.8%; in the test with K-562 leukemia, 41.2%; with MALME-3M melanoma, 58.9%; with MDA-MB-231 breast, 49.3%; with RXF 393 renal, 43.4%; in the test with SF-268 CNS it was 53.1%. Further, the growth is 52.8% in the test on SF-295 CNS, 41.5% in the test on SF-539 CNS, 61.2% in the test with UACC-257 melanoma and 42.3% with M14 melanoma.

`CCCCCCCCCCCCCCCCCCCC(=O)NCCc1c[nH]c2ccc(O)cc12`: the growth in the test on DU-145 prostate was 105%; in the test with K-562 leukemia, 74.5%; in the test on MALME-3M melanoma it was 120%; in the test with MDA-MB-231 breast it was 78%; with RXF 393 renal, 115%; with SF-268 CNS, 91.6%. Also, the growth with SF-295 CNS was 96.3%; in the test with SF-539 CNS, 60.8%; with UACC-257 melanoma, 107%; in the test with M14 melanoma, 101%.

For the molecule `CN1C(=O)/C(=C/c2nccs2)SC1=S`, the growth in the test on DU-145 prostate was 91.2%; with K-562 leukemia it was 66.8%; in the test with MALME-3M melanoma, 82.1%; in the test on MDA-MB-231 breast, 87.5%; in the test with RXF 393 renal, 103%; in the test with SF-268 CNS, 104%. In addition, the growth in the test with SF-295 CNS was 93.2%; in the test with SF-539 CNS, 95.4%; with UACC-257 melanoma, 85.4%; in the test on M14 melanoma, 87.2%.

In the case of `O=C(Nc1nc2ccc([N+](=O)[O-])cc2s1)Nc1ccccc1I`, the growth with DU-145 prostate is 17.9%; in the test with K-562 leukemia, 4.53% (active); with MALME-3M melanoma it was -5.11% (active); in the test with MDA-MB-231 breast, 0.0164% (active); in the test on RXF 393 renal, -12.7% (active); in the test with SF-268 CNS, 22%. Besides, the growth with SF-295 CNS was -25.8% (active); in the test on SF-539 CNS, -0.233% (active); in the test with UACC-257 melanoma, -17.8% (active); in the test on M14 melanoma it was 2.29% (active).

Consider `Cc1ccc(/C(N)=N/c2sc(-c3ccccc3)nc2-c2ccccc2)cc1`, for which the growth with DU-145 prostate is 89%; in the test with K-562 leukemia, 28.5%; in the test on MALME-3M melanoma, 89.2%; in the test with MDA-MB-231 breast, 82.5%; with RXF 393 renal it was 82.7%; in the test with SF-268 CNS it was 79.2%. Also, the growth in the test with SF-295 CNS was 77.6%; in the test with SF-539 CNS, 79.7%; in the test on UACC-257 melanoma, 93.9%; in the test on M14 melanoma, 79.6%.

For `C=C1CCC2C3(C)COC(c4cc(F)cc(F)c4)OC3CCC2(C)C1C/C=C1/C(=O)OCC1O` (stereo not given), the growth with DU-145 prostate is -52.9% (active); in the test on K-562 leukemia, 12.7%; in the test with MALME-3M melanoma, -78.8% (active); with MDA-MB-231 breast, -63.7% (active); with RXF 393 renal, -73.7% (active); in the test on SF-268 CNS, 36.7%. In addition, the growth with SF-295 CNS is -82.7% (active); in the test with SF-539 CNS it was -90.9% (active); in the test on UACC-257 melanoma, -85.4% (active); in the test with M14 melanoma, -64.6% (active).

As for `N#Cc1c(NC(=O)c2cccc(C(F)(F)F)c2)sc2c1CCC(O)=C2`, the growth in the test on DU-145 prostate was 50.1%; with K-562 leukemia, 14.5%; in the test with MALME-3M melanoma, 19.3%; in the test with MDA-MB-231 breast, 39.6%; in the test on RXF 393 renal, 50.7%; in the test on SF-268 CNS, 38.6%. Also, the growth was 35.3% in the test with SF-295 CNS, 48.1% in the test on SF-539 CNS, 30.1% in the test on UACC-257 melanoma and 36.8% in the test on M14 melanoma.

As for `Cc1cc(C)cc(Oc2cccc(-c3c(C)nnn3C3CCN(CCN(C)C)CC3)n2)c1`, the growth in the test on DU-145 prostate is 55.8%; with K-562 leukemia, 13.6%; in the test on MALME-3M melanoma it was -40.5% (active); in the test on MDA-MB-231 breast, 36.9%; with RXF 393 renal it was -6.82% (active); in the test on SF-268 CNS, 52.2%. Besides, the growth was 32.9% with SF-295 CNS, 34.2% with SF-539 CNS, -31.7% (active) in the test on UACC-257 melanoma and 7.14% (active) with M14 melanoma.

In the case of `COc1ccc([C@H]2C(C(=O)c3ccc(Cl)cc3)C3(N[C@@H]2c2ccccc2)C(=O)Nc2ccc(Br)cc23)cc1` (stereo not given in full), the growth with DU-145 prostate is 17%; in the test with K-562 leukemia it was 5.88% (active); with MALME-3M melanoma it was -7.99% (active); in the test on MDA-MB-231 breast it was -58.3% (active); with RXF 393 renal, -72.9% (active); with SF-268 CNS, 18.9%. For the same molecule, the growth in the test with SF-295 CNS was -60.2% (active); with SF-539 CNS it was -21.5% (active); in the test on UACC-257 melanoma, 17%; in the test with M14 melanoma, 16.1%.
